Measured values from ChEMBL document CHEMBL1961873, “Compounds: GSK PKIS; Assays: Nanosyn kinase panel” (2012).

What follows are molecules tested against T1, cGMP-dependent protein kinase 2 (Homo sapiens) (UniProt Q13237). Conditions: at 0.1 µM.
T1 sequence (whole entry): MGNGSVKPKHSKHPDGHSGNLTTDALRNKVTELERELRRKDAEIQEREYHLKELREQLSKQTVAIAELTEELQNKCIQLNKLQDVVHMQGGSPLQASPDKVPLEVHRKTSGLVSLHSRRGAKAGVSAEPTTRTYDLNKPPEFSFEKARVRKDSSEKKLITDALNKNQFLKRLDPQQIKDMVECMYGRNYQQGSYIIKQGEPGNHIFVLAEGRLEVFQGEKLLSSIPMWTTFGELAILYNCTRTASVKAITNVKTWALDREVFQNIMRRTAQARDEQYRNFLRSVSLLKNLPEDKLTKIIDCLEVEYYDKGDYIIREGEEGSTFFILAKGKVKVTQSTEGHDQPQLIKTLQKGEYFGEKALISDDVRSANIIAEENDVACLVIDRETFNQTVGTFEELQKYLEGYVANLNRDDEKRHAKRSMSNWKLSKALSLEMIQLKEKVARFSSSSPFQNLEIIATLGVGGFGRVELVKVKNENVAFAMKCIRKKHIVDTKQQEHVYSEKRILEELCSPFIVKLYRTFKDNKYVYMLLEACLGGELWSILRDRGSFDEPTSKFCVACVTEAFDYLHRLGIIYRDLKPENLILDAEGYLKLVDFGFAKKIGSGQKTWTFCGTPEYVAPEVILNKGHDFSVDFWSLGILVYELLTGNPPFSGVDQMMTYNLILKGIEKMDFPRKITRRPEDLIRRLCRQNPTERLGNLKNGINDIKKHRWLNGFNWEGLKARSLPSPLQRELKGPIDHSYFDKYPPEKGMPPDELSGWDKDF

| SMILES | inhibition [%] |
| --- | --- |
| Fc1ccc(-c2nn3ccccc3c2-c2ccncc2)cc1 | 2.4 |
| CCCN(CCS(C)(=O)=O)Cc1ccc(-c2ccc3ncnc(Nc4ccc(OCc5cccc(F)c5)c(Cl)c4)c3c2)o1 | 0.95 |
| COc1cc(/C=N/Nc2ncnc3[nH]ncc23)ccc1O | 13.5 |
| c1cc(-c2cnn3nc(N4CCOCC4)ccc23)nc(NC2CC2)n1 | 2.25 |
| CN1CCC(n2cnc(-c3ccc(F)cc3)c2-c2ccnc(N)n2)CC1 | 2.99 |
| Fc1ccc(-c2nn3ncccc3c2-c2ccnc(Nc3ccc4c(c3)OCCO4)n2)cc1 | 2.03 |
| COc1ccc(-c2oc3ncnc(N)c3c2-c2ccc(NC(=O)Nc3cc(C(F)(F)F)ccc3F)cc2)cc1 | 3.35 |
| CCN(CC)S(=O)(=O)c1ccc(OC)c(Nc2ncc(-c3ccccc3)o2)c1 | 0.25 |
| Cc1ccc(O)cc1Nc1ccnc2cc(-c3ccccn3)ccc12 | 1.7 |
| COc1ccc(-c2nn3ncccc3c2-c2ccnc(Nc3ccc4c(c3)OCCO4)n2)cc1 | 0.2 |
| COc1cccc(-n2ncc3c(N/N=C/c4ccc(F)cc4)ncnc32)c1 | 2.19 |
| CC1=C(C(=O)Nc2cc(Cl)c3[nH]ncc3c2)C(c2ccc(C(F)(F)F)cc2)CC(=O)N1 (centres undefined) | 16.9 |
| COc1cccc(-c2c[nH]c3c(N/N=C/c4ccncc4)ncnc23)c1 | 1.71 |
| CC(C)(CO)CNC(=O)c1ccc2c(c1)/C(=N/Nc1ccc(S(N)(=O)=O)cc1)C(=O)N2 | 2.6 |
| NS(=O)(=O)c1ccc(N/N=C2\C(=O)Nc3ccc4ncccc4c32)cc1 | 9.97 |
| CCn1c(-c2nonc2N)nc2cnc(Oc3cccc(NC(=O)c4ccc(N(C)C)cc4)c3)cc21 | 21.7 |
| c1ccc(-c2nc3n(c2-c2ccc4c(c2)OCO4)CCC3)nc1 | 1.67 |
| NC(=O)c1sc(-n2cnc3ccc(C(F)(F)F)cc32)cc1OCc1ccccc1Br | 2.01 |
| COc1ccc(-c2cc3c(N)ncnc3o2)cc1 | -1.2 |
| N#Cc1c(NC(=O)c2ccc(F)cc2)sc2c1CCCC2 | -0.45 |

Each molecule was assayed against T1, cGMP-dependent protein kinase 2 (Homo sapiens). Conditions: at 1 µM.

| SMILES | inhibition [%] |
| --- | --- |
| c1ccc(COc2ccc(Nc3ncnc4ccc(-c5ccco5)cc34)cc2)cc1 | 1.35 |
| COC(=O)Nc1nc2ccc(S(=O)(=O)c3ccc(NC(=O)Nc4cc(C(F)(F)F)ccc4F)cc3)cc2[nH]1 | 2.48 |
| CN(C)CCOc1ccc(-c2nc(-c3ccncc3)c(-c3ccc4c(c3)CC/C4=N\O)[nH]2)cc1 | 12.3 |
| CS(=O)(=O)CCNCc1ccc(-c2ccc3ncnc(Nc4ccc(OCc5ccccc5)c(C(F)(F)F)c4)c3c2)o1 | 0.3 |
| COc1cc2ncn(-c3cc(OCc4ccccc4C(F)(F)F)c(C(=O)N(C)C)s3)c2cc1OC | 0.43 |
| CC(C)COC(=O)c1ccc2c(c1)/C(=C/Nc1ccc(S(N)(=O)=O)cc1)C(=O)N2 | 54.4 |
| CCc1nn2ncccc2c1-c1ccnc(NC2CC2)n1 | 3.27 |
| CN1CCC(n2cnc(-c3ccc(F)cc3)c2-c2ccnc(Nc3ccccc3)n2)CC1 | 5.8 |
| FC(F)(F)c1cccc(-c2nn3ncccc3c2-c2ccnc(Nc3ccc4c(c3)OCCO4)n2)c1 | 3.03 |
| COc1ccc2[nH]c3c4[nH]c5ccc(OC)cc5c4c4c(c3c2c1)C(=O)NC4=O | 72.5 |
| CNC(=O)c1cccc(C#Cc2cncnc2Nc2ccc(OCc3cccc(F)c3)c(Cl)c2)c1 | 0.97 |
| COc1cc(N2CCN(C(C)C)CC2)ccc1Nc1nc(Nc2ccc(F)cc2C(N)=O)c2cc[nH]c2n1 | 25.4 |
| Fc1ccc(-c2cc(-c3c[nH]nc3-c3ccccn3)ccn2)cc1 | 2.9 |
| COc1cc2c(cc1Nc1nc(Nc3ccsc3C(N)=O)c3cc[nH]c3n1)N(C(=O)CN(C)C)CCC2(C)C | 9.54 |
| Fc1ccc(-c2nn3ccccc3c2-c2ccncc2)cc1 | 3.57 |
| CCCN(CCS(C)(=O)=O)Cc1ccc(-c2ccc3ncnc(Nc4ccc(OCc5cccc(F)c5)c(Cl)c4)c3c2)o1 | 1.07 |
| COc1cc(/C=N/Nc2ncnc3[nH]ncc23)ccc1O | 55 |

| SMILES | inhibition [%] |
| --- | --- |
| c1cc(-c2cnn3nc(N4CCOCC4)ccc23)nc(NC2CC2)n1 | 11.9 |
| CN1CCC(n2cnc(-c3ccc(F)cc3)c2-c2ccnc(N)n2)CC1 | 30.7 |
| Fc1ccc(-c2nn3ncccc3c2-c2ccnc(Nc3ccc4c(c3)OCCO4)n2)cc1 | 3.43 |
| COc1ccc(-c2oc3ncnc(N)c3c2-c2ccc(NC(=O)Nc3cc(C(F)(F)F)ccc3F)cc2)cc1 | 5.54 |
| CCN(CC)S(=O)(=O)c1ccc(OC)c(Nc2ncc(-c3ccccc3)o2)c1 | 0.95 |
| Cc1ccc(O)cc1Nc1ccnc2cc(-c3ccccn3)ccc12 | 3.8 |
| COc1ccc(-c2nn3ncccc3c2-c2ccnc(Nc3ccc4c(c3)OCCO4)n2)cc1 | -1.06 |
| COc1cccc(-n2ncc3c(N/N=C/c4ccc(F)cc4)ncnc32)c1 | 2.67 |
| CC1=C(C(=O)Nc2cc(Cl)c3[nH]ncc3c2)C(c2ccc(C(F)(F)F)cc2)CC(=O)N1 (centres undefined) | 59.7 |
| COc1cccc(-c2c[nH]c3c(N/N=C/c4ccncc4)ncnc23)c1 | 8.58 |
| CC(C)(CO)CNC(=O)c1ccc2c(c1)/C(=N/Nc1ccc(S(N)(=O)=O)cc1)C(=O)N2 | 22 |
| NS(=O)(=O)c1ccc(N/N=C2\C(=O)Nc3ccc4ncccc4c32)cc1 | 46.1 |
| CCn1c(-c2nonc2N)nc2cnc(Oc3cccc(NC(=O)c4ccc(N(C)C)cc4)c3)cc21 | 60.8 |
| c1ccc(-c2nc3n(c2-c2ccc4c(c2)OCO4)CCC3)nc1 | 2.85 |
| NC(=O)c1sc(-n2cnc3ccc(C(F)(F)F)cc32)cc1OCc1ccccc1Br | 5.42 |
| COc1ccc(-c2cc3c(N)ncnc3o2)cc1 | 1.5 |
| N#Cc1c(NC(=O)c2ccc(F)cc2)sc2c1CCCC2 | 3.35 |
